Test [1] addresses Nuclear respiratory factor 1 (Homo sapiens) (UniProt Q16656). Put plainly: ATG_NRF1_CIS: Attagene CIS-FACTORIAL HepG2 Assay for human Nuclear Respiratory Factor 1 (NRF1) Orphan Gene (AID 2282987). The settings on record: HepG2 NRF1 cis-element reporter, Attagene multiplex; actives raise or lower the signal. The method in brief:
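Cells (HepG2, transient MRTU transfection) are exposed to compound for 24 h, then RNA isolated and reporter mRNA amplified and fluorescently labelled. Fragments are separated by capillary electrophoresis; signal change is fitted bidirectionally relative to DMSO.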

Test [2] is described as follows: ATG_NFI_CIS: Attagene CIS-FACTORIAL HepG2 Assay for human Nuclear Factor I (NFI) (AID 2282989). The settings on record: HepG2 cis-regulatory reporter, NFI response element transcription; actives raise or lower the signal. The method in brief:
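HepG2, transient MRTU, 24 h exposure; RNA→cDNA→PCR→FAM label→HpaI→CE fluorescence. Bidirectional fit, DMSO = baseline.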

The target of test [3] is Myc proto-oncogene protein (Homo sapiens) (UniProt P01106). Put plainly: ATG_Myc_CIS: Attagene CIS-FACTORIAL HepG2 Assay for human Myelocytomatosis (Myc) Proto-Oncogene Transcription Factor (AID 2282990). Particulars: HepG2, Attagene cis-reporter transcription factor activity; actives raise or lower the signal. An outline of the steps: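 After 24 h chemical treatment of HepG2 cells carrying multiplexed cis-regulated reporter constructs, reporter transcripts quantified by RT-PCR and capillary electrophoresis of fluorescent fragments. Gain or loss fitted against DMSO baseline.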
Chain of Myc proto-oncogene protein (Homo sapiens) (P01106 whole entry, looked up, the tested form may be a part): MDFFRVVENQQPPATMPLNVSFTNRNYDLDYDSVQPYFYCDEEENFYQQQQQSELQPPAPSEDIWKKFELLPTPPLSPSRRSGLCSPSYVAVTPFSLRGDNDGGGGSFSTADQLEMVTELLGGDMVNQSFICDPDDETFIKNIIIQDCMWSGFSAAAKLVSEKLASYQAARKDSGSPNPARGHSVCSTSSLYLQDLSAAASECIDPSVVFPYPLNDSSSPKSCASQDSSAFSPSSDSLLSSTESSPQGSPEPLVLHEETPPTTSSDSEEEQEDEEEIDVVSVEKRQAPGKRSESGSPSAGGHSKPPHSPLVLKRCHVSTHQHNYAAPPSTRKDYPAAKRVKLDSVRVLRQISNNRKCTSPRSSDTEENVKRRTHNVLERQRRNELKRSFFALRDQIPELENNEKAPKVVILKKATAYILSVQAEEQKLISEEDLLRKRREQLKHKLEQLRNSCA

Test [4] in a line: ATG_NF_kB_CIS: Attagene CIS-FACTORIAL HepG2 Assay for human Nuclear Factor Kappa B (NF-kB) (AID 2282991). Particulars: HepG2 Attagene cis-factorial NF-kB reporter mRNA; actives raise or lower the signal. The method in brief: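 Measures mRNA induction of an NF-kB-responsive cis-element reporter in HepG2 cells transfected with multiple reporter units, sampled 24 h post-dosing; quantified by fluorescence after RT-PCR and capillary electrophoresis, fitted for activation or inhibition against DMSO.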

A short description of test [5]: ATG_NRF2_ARE_CIS: Attagene CIS-FACTORIAL HepG2 Assay for human Nuclear Factor Erythroid 2 Related Factor 2 (NFR2) response to Antioxidant Response Elements (ARE) (AID 2282992). Particulars: HepG2 Attagene ARE/NRF2 reporter, transcription factor activity; actives raise or lower the signal. An outline of the steps: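 Endogenous transcription factor activity read out as reporter transcript levels (RT-PCR plus capillary electrophoresis, fluorescence) in transiently transfected HepG2 cells. Measured at 24 h after dosing; gain or loss of signal fitted versus DMSO.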

Test [6] is described as follows: ATG_Oct_MLP_CIS: Attagene CIS-FACTORIAL HepG2 Assay for human Octamer-Binding Transcription Factor (Oct) (AID 2282993). Particulars: HepG2 Attagene cis-factorial Oct reporter, mRNA; actives raise or lower the signal. An outline of the steps:
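Multiplexed cis-reporter assay in human liver HepG2 cells, 24 h incubation. Reporter RNA amplified and labelled, then resolved by capillary electrophoresis; DMSO serves as negative control and baseline.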

Test [7] has as its target Cellular tumor antigen p53 (Homo sapiens) (UniProt P04637). Put plainly: ATG_p53_CIS: Attagene CIS-FACTORIAL HepG2 Assay for human p53 Transcription Factor (AID 2282994). The settings on record: HepG2 p53 cis-element reporter, Attagene mRNA; actives raise or lower the signal. The method in brief:
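Endogenous p53 activity read in transiently transfected HepG2 from a cis-element-driven reporter transcript after 24 h exposure. RNA reverse-transcribed, PCR-amplified, fluorescently labelled and sized by capillary electrophoresis; gain or loss fitted against DMSO baseline.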

The nature of test [8]: BSK_3C_TissueFactor: BioMAP Diversity Plus: 3C Assay for Tissue Factor Biomarker Activity (AID 2282997). Particulars: BioMAP 3C HUVEC, tissue factor biomarker readout; actives raise or lower the signal. An outline of the steps: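 Readout: Tissue Factor ELISA. Cells: human primary umbilical vein endothelium. Time: 24 h after dosing. Analysis: bidirectional fit, DMSO baseline.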

Test [9] in a line: BSK_3C_uPAR: BioMAP Diversity Plus: 3C Assay for Urokinase-type plasminogen activator receptor (uPAR) Biomarker Activity (AID 2282998). The settings on record: BioMAP 3C HUVEC, uPAR biomarker ELISA; actives raise or lower the signal. An outline of the steps: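 Dose primary human umbilical vein endothelial cells, incubate 24 h, measure cell-surface uPAR by ELISA, then fit the signal in both directions against the DMSO negative control.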

Test [10] can be described thus: BSK_3C_VCAM1: BioMAP Diversity Plus: 3C Assay for Vascular cell adhesion molecule 1 (VCAM1) Biomarker Activity (AID 2282999). Particulars: BioMAP 3C HUVEC, VCAM1 ELISA, cytokine-stimulated; actives raise or lower the signal. The method in brief: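 Activity fitted in both directions relative to DMSO, with ELISA measurement of the surface marker on primary HUVEC (3C) at 24 h post-treatment; parallel SRB staining (0.1% SRB, TCA-fixed, 560 nm) flagged overt cytotoxicity.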

Test [11] is described as follows: BSK_4H_Eotaxin3: BioMAP Diversity Plus: 4H Assay for Eotaxin 3 Biomarker Activity (AID 2283000).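 Note: CCL26 protein level quantified by ELISA in parallel with SRB cytotoxicity check.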 The settings on record: primary human endothelial cells (HUVEC); actives raise or lower the signal. An outline of the steps:
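HUVEC, 24 h post-dose, ELISA for Eotaxin-3/CCL26. Gain or loss of signal fitted bidirectionally vs DMSO baseline.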

The target in test [12] is human Peroxisome Proliferator-activated Receptor alpha (PPARa), PPARA (gene 5465) (UniProt Q07869). Put plainly: ATG_PPARa_TRANS: Attagene TRANS-FACTORIAL HepG2 Assay for human Peroxisome Proliferator-activated Receptor alpha (PPARa) (AID 2283001; active = hit-call score of the fitted dose curve at least 0.9, where 1 is the maximum;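 for AC50: potency for gain of reporter signal over DMSO so agonist or activator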). The method in brief: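 Transfected HepG2 cells treated with test chemical for 24 h. RNA isolated, reverse-transcribed with oligo(dT), PCR-amplified, FAM-labelled and HpaI-digested. Fragments sized by capillary electrophoresis; gain-of-signal fit relative to DMSO.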
Chain of human Peroxisome Proliferator-activated Receptor alpha (PPARa), PPARA (gene 5465) (Q07869 whole entry, looked up, the tested form may be a part): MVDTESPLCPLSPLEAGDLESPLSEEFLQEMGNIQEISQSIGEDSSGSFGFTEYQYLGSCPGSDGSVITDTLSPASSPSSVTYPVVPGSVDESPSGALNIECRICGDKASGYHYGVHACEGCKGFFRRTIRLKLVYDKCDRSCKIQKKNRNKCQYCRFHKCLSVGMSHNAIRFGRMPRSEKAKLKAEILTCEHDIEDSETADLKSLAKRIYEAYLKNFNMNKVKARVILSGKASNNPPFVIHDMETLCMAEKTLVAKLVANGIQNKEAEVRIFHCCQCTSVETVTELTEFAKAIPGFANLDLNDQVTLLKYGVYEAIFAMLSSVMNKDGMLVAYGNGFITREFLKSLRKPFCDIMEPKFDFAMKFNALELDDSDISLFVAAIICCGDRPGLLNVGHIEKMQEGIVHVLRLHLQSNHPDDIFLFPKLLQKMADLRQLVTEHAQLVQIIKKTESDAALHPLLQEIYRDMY

The target in test [13] is human Peroxisome Proliferator-activated Receptor delta (PPARd), PPARD (gene 5467) (UniProt Q03181). Put plainly: ATG_PPARd_TRANS: Attagene TRANS-FACTORIAL HepG2 Assay for human Peroxisome Proliferator-activated Receptor delta (PPARd) (AID 2283002; active = hit-call score of the fitted dose curve at least 0.9, where 1 is the maximum). An outline of the steps:
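Read-out is induced reporter mRNA, quantified by RT-PCR with fluorescent labelling and capillary electrophoresis after 24 h dosing. Cells are HepG2 transiently carrying multiple GAL4-UAS reporter units driven by exogenous NR-GAL4 chimeras; DMSO serves as baseline.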

The target in test [14] is human Retinoic Acid Receptor beta (RARb), RARB (gene 5915) (UniProt P10826). Put plainly: ATG_RARb_TRANS: Attagene TRANS-FACTORIAL HepG2 Assay for human Retinoic Acid Receptor beta (AID 2283004; active = hit-call score of the fitted dose curve at least 0.9, where 1 is the maximum). An outline of the steps: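 HepG2 cells transiently transfected with multiplexed GAL4-UAS reporter units expressing chimeric NR–Gal4 fusions; 24 h compound exposure. Reporter mRNA quantified by RT-PCR, 6-FAM labelling, HpaI digestion and capillary electrophoresis; gain-of-signal fitted against DMSO baseline.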
Chain of human Retinoic Acid Receptor beta (RARb), RARB (gene 5915) (P10826 whole entry, looked up, the tested form may be a part): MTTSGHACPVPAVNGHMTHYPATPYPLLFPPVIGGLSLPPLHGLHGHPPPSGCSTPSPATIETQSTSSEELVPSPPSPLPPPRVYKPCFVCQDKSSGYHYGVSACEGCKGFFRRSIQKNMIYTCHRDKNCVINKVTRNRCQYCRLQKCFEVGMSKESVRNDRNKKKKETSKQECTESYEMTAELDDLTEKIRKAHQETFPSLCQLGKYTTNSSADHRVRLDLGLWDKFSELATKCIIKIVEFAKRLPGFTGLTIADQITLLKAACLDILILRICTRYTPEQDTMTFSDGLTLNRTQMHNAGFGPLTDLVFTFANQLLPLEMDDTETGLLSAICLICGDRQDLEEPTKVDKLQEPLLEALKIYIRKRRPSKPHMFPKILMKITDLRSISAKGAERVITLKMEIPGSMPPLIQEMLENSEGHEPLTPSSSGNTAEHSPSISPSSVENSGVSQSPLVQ

Test [15] deals with Retinoic acid receptor alpha (Homo sapiens) (UniProt P10276). Put plainly: ATG_RARa_TRANS: Attagene TRANS-FACTORIAL HepG2 Assay for human Retinoic Acid Receptor alpha (RARa) (AID 2283005; active = hit-call score of the fitted dose curve at least 0.9, where 1 is the maximum). The method in brief:
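Reporter transcripts, measured by RT-PCR with fluorescent labeling and capillary electrophoresis after 24 h dosing, reflect activity of an exogenous human RARa–GAL4 fusion in transiently transfected HepG2. Fitted for increase relative to DMSO.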

Test [16] is described as follows: BSK_3C_Proliferation: Cell Proliferation Assessment in the BioMAP Diversity Plus: 3C Assay (AID 2283006). Particulars: primary human endothelial cells (HUVEC). An outline of the steps:
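HUVEC, sub-confluent; 48 h chemical exposure; 10% TCA fix, 0.1% SRB stain, A560 total protein. Gain or loss of signal fitted both directions vs DMSO control.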

Test [17] concerns the target Nuclear receptor subfamily 1 group I member 2 (Homo sapiens) (UniProt O75469). Put plainly: ATG_PXR_TRANS: Attagene TRANS-FACTORIAL HepG2 Assay for human Pregnane X Receptor (PXR) (AID 2283008; active = hit-call score of the fitted dose curve at least 0.9, where 1 is the maximum). The method in brief: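 Transactivation by exogenous PXR–GAL4 fusion measured as reporter transcript induction after 24 h compound treatment of transfected human HepG2 cells. Read-out via RT-PCR and capillary electrophoresis of labelled fragments, fitted upward relative to DMSO.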

Test [18] concerns the target Peroxisome proliferator-activated receptor gamma (Homo sapiens) (UniProt P37231). Put plainly: ATG_PPARg_TRANS: Attagene TRANS-FACTORIAL HepG2 Assay for human Peroxisome Proliferator-activated Receptor-gamma (PPARg) (AID 2283007; active = hit-call score of the fitted dose curve at least 0.9, where 1 is the maximum). The method in brief: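 Gain-of-signal endpoint relative to DMSO, derived from reporter mRNA levels quantified by RT-PCR and capillary electrophoresis. Cells were HepG2 transiently expressing a chimeric NR-Gal4 construct with GAL4-UAS reporters, exposed to chemicals for 24 h.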

Where “and” joins values, the source holds several entries; their conditions need not be identical. Equal entries are not always repeated. Records with an inconclusive call do not appear. A structure can be active in one record and inactive in another. Calls of active or inactive are those of the source. Rule for the calls, unless noted: active = hit-call score of the fitted dose curve at least 0.9, where 1 is the maximum; inactive = score below 0.9.

Chain of Nuclear receptor subfamily 1 group I member 2 (Homo sapiens) (O75469 whole entry, looked up, the tested form may be a part): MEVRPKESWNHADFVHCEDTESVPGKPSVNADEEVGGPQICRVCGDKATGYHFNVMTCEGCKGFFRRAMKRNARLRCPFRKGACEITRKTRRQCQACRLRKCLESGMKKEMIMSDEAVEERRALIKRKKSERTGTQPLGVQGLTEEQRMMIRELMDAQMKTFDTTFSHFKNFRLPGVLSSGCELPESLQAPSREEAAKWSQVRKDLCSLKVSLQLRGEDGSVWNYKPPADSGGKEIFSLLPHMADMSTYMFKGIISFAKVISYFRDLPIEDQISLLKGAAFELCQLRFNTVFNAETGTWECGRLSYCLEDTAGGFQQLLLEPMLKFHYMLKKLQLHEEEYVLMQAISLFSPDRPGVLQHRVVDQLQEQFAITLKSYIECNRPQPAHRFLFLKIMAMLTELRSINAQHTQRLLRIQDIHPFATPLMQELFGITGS
Chain of Retinoic acid receptor alpha (Homo sapiens) (P10276 whole entry, looked up, the tested form may be a part): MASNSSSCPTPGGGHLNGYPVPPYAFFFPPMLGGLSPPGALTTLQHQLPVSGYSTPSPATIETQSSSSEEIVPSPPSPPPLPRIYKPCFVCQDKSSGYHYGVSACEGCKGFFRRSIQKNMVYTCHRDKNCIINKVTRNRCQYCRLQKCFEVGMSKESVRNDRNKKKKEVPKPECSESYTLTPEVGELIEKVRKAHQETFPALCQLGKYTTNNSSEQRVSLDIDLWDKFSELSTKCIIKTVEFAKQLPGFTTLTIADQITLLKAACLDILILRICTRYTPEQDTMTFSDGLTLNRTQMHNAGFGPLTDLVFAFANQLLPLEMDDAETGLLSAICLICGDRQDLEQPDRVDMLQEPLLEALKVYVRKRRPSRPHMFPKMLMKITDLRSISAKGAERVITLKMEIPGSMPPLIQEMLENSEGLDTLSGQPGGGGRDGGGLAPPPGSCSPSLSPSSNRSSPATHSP
Chain of human Peroxisome Proliferator-activated Receptor delta (PPARd), PPARD (gene 5467) (Q03181 whole entry, looked up, the tested form may be a part): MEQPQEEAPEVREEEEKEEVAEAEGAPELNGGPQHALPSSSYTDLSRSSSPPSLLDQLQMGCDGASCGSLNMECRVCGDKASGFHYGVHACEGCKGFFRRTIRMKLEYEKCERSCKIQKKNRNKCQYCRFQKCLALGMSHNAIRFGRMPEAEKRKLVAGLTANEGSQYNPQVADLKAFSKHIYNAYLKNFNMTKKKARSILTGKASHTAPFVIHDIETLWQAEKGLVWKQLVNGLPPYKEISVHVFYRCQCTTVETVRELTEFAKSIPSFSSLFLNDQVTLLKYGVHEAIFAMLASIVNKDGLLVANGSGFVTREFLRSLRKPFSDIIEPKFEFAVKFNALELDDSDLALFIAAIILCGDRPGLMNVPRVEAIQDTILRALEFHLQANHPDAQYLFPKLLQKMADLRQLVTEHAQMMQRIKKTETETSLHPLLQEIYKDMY
Chain of Nuclear respiratory factor 1 (Homo sapiens) (Q16656 whole entry, looked up, the tested form may be a part): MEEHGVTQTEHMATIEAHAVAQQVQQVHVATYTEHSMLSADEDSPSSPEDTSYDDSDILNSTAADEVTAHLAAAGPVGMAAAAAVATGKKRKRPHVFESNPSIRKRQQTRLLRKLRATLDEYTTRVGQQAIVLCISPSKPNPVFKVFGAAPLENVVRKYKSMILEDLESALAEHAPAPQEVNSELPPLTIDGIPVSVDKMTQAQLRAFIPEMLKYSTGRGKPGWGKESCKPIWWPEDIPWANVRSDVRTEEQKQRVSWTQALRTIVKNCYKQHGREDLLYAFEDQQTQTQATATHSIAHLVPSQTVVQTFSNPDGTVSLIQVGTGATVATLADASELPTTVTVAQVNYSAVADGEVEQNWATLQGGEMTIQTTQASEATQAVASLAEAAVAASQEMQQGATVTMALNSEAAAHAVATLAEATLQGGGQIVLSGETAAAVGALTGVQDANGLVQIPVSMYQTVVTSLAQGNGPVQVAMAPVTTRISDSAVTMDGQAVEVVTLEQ
Chain of Cellular tumor antigen p53 (Homo sapiens) (P04637 whole entry, looked up): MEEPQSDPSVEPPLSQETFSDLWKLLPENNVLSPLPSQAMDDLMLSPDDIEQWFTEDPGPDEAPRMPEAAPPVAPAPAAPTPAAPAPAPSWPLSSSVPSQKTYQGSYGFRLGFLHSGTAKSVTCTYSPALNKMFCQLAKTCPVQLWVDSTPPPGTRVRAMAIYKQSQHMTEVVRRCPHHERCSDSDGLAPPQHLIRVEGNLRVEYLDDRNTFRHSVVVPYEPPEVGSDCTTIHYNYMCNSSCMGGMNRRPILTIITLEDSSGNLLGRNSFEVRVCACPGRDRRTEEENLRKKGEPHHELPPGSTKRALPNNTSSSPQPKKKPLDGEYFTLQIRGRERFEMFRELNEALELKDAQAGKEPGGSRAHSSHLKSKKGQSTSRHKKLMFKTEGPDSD
Chain of Peroxisome proliferator-activated receptor gamma (Homo sapiens) (P37231 whole entry, looked up, the tested form may be a part): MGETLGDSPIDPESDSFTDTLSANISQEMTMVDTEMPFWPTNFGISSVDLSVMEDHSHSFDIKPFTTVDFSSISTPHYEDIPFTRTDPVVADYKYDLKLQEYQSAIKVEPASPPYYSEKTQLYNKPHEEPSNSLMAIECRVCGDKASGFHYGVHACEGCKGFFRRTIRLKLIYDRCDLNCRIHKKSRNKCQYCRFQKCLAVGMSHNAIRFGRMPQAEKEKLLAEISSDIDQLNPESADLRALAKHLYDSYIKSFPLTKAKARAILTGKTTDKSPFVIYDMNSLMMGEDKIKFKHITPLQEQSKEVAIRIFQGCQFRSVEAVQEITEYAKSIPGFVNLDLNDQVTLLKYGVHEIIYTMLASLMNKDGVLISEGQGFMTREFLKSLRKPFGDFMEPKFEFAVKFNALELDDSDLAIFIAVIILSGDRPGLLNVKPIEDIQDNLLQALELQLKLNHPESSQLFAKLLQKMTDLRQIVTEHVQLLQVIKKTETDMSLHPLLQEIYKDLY

In the case of `O=C(O)C(F)(F)C(F)(F)C(F)(F)C(F)(F)C(F)(F)C(F)(F)F`, the call in [1], in test [2], in test [3], in test [4], in test [5] and in test [6] was inactive. For the same compound, the result in test [7], in test [8], in [9], in test [10], in test [11] and in [13] was inactive. Further, the compound was classed as inactive in test [14], in test [15], in [16] and in test [17]. Further, the AC50 in test [5] is 212 µM (active) and 219 µM (active); in test [12], 18.2 µM (active) and 20.7 µM (active).

Take `CC(Br)C(=O)O` (stereo not given): the compound was classed as inactive in test [1], in test [2], in test [3], in [4], in test [5] and in [6]. Moreover, the result in [7], in test [13], in test [14] and in test [17] was inactive.

For `CCCCCCCCSC(=O)Oc1cc(Cl)nnc1-c1ccccc1`, the compound was classed as inactive in test [1], in test [3], in test [4], in test [6], in test [7] and in test [12]. In addition, the call in test [13] and in [17] was inactive. For the same compound, the concentration at half-maximal activity (AC50) in test [2] was 73.7 µM (active); in test [5], 52.7 µM (active); in test [18], 24.3 µM (active).

In the case of `C=CC#N`, the result in test [1], in test [2], in test [3], in test [4], in [6] and in test [7] was inactive. The compound was called inactive in [12] and in test [18]. The AC50 in [5] was 119 µM (active).

`O=C(Cl)c1ccc(Cl)cc1`: the compound was classed as inactive in [1], in [2], in [3], in [4], in test [5] and in [6]. Besides, the compound was called inactive in test [7], in test [12], in test [15] and in [18].

Regarding `COP(=O)(OC)OC`, the compound was called inactive in test [1], in [2], in [3], in test [4], in test [5] and in [6]. In addition, the compound was called inactive in [7], in test [12] and in test [17].

For the compound `O=C1C(Cl)=C(Cl)C(=O)c2ccccc21`, the outcome in [1], in test [2], in [3], in [4], in test [6] and in [7] was inactive. Moreover, the compound was called inactive in test [12], in test [14], in test [15] and in [17]. The concentration at half-maximal activity (AC50) in test [5] was 2.2 µM (active).

With `c1cc[c]([Hg][c]2ccccc2)cc1`, the compound was classed as inactive in [1], in test [3], in test [4], in test [5], in [7] and in test [12]. The compound was classed as inactive in test [13] and in test [17]. Also, the half-maximal activity concentration (AC50) is 20.6 µM (active) in [2], 19 µM (active) in [6] and 25.2 µM (active) in [18].

As for `CCCCCCCCCl`, the result in test [1], in test [2], in test [3], in test [4], in [5] and in test [6] was inactive. Further, the compound was called inactive in test [7], in [13], in test [15], in test [18] and in test [17].

In the case of `CCOC(=O)Nc1cccc(OC(=O)Nc2ccccc2)c1`, the result in [1], in [2], in test [3], in [4], in test [6] and in [7] was inactive. Besides, the result in test [13], in test [15] and in [17] was inactive. Also, in test [5], the AC50 is 17.2 µM (active).
